Sampled rows, rich in hits. Any-hit rate of the full collection: about 20%.
Shiga inhibitor: A qHTS for Small Molecule Inhibitors of Shiga Toxin; inhibition, % at 38.7 µM; hit rate 9.2% among 290,000; Vero cells, Shiga toxin protein synthesis inhibition reporter; in the data active = inhibition mostly above about 28%, no sharp cut-off; inactive = mostly below about 43%; also: 0% is about no effect
Pf growth 96h: Primary qHTS for delayed death inhibitors of the malarial parasite plastid, 96 hour incubation; P. falciparum luciferase reporter growth, 96 h; Potency, µM (top dose mostly 28.7 µM), without a hit: at the top dose activity change, negative = inhibition, most hits filed as inhibitors; hit rate 6.9% among 320,000; also: potency is read from the fitted curve at half-maximal effect; % is scaled to controls: 0 for no effect and ±100 for the full control effect
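Plates of compound plus infected erythrocytes (2% hematocrit, 0.05% parasitemia final) incubate 96 hours, 37 C, 5% CO2. Detection reagent added; reduced luminescence from the parasites' luciferase reporter flags inhibition.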
Cycloheximide cs: Cycloheximide Counterscreen for Small Molecule Inhibitors of Shiga Toxin; cell reporter, cycloheximide protein synthesis inhibition counterscreen; max response, %; hit rate 12% among 300,000; in the data active = max response mostly above about 13%, no sharp cut-off; inactive = mostly below about 14%; also: read at 38.3 µM for the half of the compounds with a filed dose; 0% is about no effect
Pf growth 48h: Primary qHTS for delayed death inhibitors of the malarial parasite plastid, 48 hour incubation; P. falciparum luciferase growth in erythrocytes, 48 h; Potency, µM (highest dose often 28.7 µM), inactives show at the highest dose activity change, negative = inhibition, actives largely listed as inhibitors; hit rate 5.9% among 310,000; also: potency is read from the fitted curve at half-maximal effect; % is scaled to controls: 0 for no effect and ±100 for the full control effect
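Parasite viability was followed by luminescence of a genomically integrated firefly luciferase. Cultures held 0.1% parasitemia at 2% hematocrit (final), incubated under 5% CO2 at 37 C.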
HCMV inh: qHTS Assay for inhibitors of the human cytomegalovirus (HCMV) | HFF cells, HCMV-luciferase reporter, 72 h; hits give low values | activity change, negative = inhibition, % at 57.5 µM | hit rate 4.5% among 410,000 | AID 1259415, 2018; in the data active = activity change below about -60%; inconclusive = no clear call, values can overlap the other calls; inactive = above about -39%; also: % is scaled to controls: 0 for no effect and ±100 for the full control effect
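Human foreskin fibroblasts infected with luciferase-reporter HCMV at MOI 1 PFU/cell, compounds at two doses. Luciferase measured 72 h post infection; normalized to buffer-only basal and Salinomycin (10uM) controls.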
An asterisk follows results filed as active; i = inactive; ? = inconclusive; . = no result shown; [ ] = remark or other dose. Unless noted, calls follow the shape of the dose curve; as a rule, active = well fitted inhibition curve with a large enough effect; inconclusive = small, poorly fitted or top-dose-only effect, or another doubt; inactive = no such curve, though single readings can be large or run the other way.

SMILES	Shiga inhibitor	Pf growth 96h	Cycloheximide cs	Pf growth 48h	HCMV inh
CNC(=S)Nc1ccc(C23CC4CC(CC(C4)C2)C3)cc1	10	36%	1	3%	-98*
CCOC(=O)c1cnc(-n2nc(C)cc2C)nc1NC	29	-23%[5.75 µM]	32*	0%	-8
Cn1c(=O)c2c(nc(SCC(=O)Nc3ccccc3)n2C)n(C)c1=O	6	32%	-4	-14%	-6
Cc1nnsc1C(=O)N1CCC(C(=O)c2ccccc2)CC1	-9	35%	-3	67%	16
CCOC(=O)C1(CCOc2ccccc2)CCN(Cc2ccc(C)s2)CC1	-9	10µM*	-1	13µM*	-82*
Cc1nn2c(N3CCN(CCO)CC3)c3c(nc2c1-c1ccccc1)CCCC3	-13	?	-1	8.3µM*	-12
CCOC(=O)CC(=O)CSc1nc2sc(C)cc2c(=O)n1Cc1ccco1	14	.	-4	4.7µM*	-25
COc1ccc(CNC(=S)NC2CCCCC2)cc1	7	?	14	18%	-36
COc1ccc(C(=O)N=c2sc3cc(Cl)ccc3n2C)cc1	.	.	.	.	22
O=C(COc1ccccc1Cl)Nc1cccnc1	73*	-12%	40*	94%	30
COC1=C(Nc2ccccc2OC)C(=O)c2ccccc2C1=O	20	2.3µM*	12	2.3µM*	16
O=C(CCNC(=O)c1ccc(Br)cc1)Nc1nccs1	22	-1%	19*	0%	24
CCOc1ccc(NC(=O)N2CCN3CCCCC3C2)cc1 (centres undefined)	.	.	.	.	-27
COc1ccc(NC2=NC3(CCCCC3)N=C(N)N2)cc1	-13	?	-1	0.93µM*	-10
Cc1cc(O)c(C(=O)/C=C/c2ccc(C(C)C)cc2)c(=O)o1	66*	-11%	53*	17%	34
Brc1ccc(OCc2cn3ccccc3n2)cc1	73*	i	36*	i	-33
COc1ccc(-c2oc3cccnc3c2/C=C/c2ccc(OC)c(OC)c2)cc1	17	12µM*	9.9*	?	-25
CC(C)(C)OC(=O)CC[C@@H](C(=O)NCCCCCCCCCCC(=O)N1CCN(C(=O)OC(C)(C)C)CC1)n1cc(CCCCCNC(=O)OC(C)(C)C)nn1	.	0.33µM*	.	0.37µM*	-14
O=C(NCCNc1ccc([N+](=O)[O-])cc1)c1cc(F)c(F)cc1Cl	.	.	.	.	7
CS(=O)(=O)N1CCc2cc(-c3csc(NCC4CCCO4)n3)ccc21 (centres undefined)	11	?	1	9.3µM*	53
CC(C)(C)n1nnnc1SCC(=O)Nc1nn(-c2ccccc2)nc1C(N)=O	-4	?	6	-7%	-17
O=C(NCc1ccccn1)c1ccc(OC2CCN(Cc3ccccc3)CC2)cc1	-5	63%	1	-5%	-10
CCc1ccccc1NC(=O)c1ccc(S(=O)(=O)N2CCCC2)cc1	-7	-12%	-7	9%	-15
COc1cccc(-c2nc(-c3ccc4c(c3)-c3ccccc3S4(=O)=O)c(-c3ccccc3)[nH]2)c1OC	10	?	-4	9.3µM*	28
Cc1cn([C@H]2C[C@H](O)[C@@H](CNCC3=Cc4cc(O)ccc4OC3)O2)c(=O)[nH]c1=O	.	.	.	.	25
SMILES	Shiga inhibitor	Pf growth 96h	Cycloheximide cs	Pf growth 48h	HCMV inh
COc1ccc(/C(C)=N/NC(=O)c2nnn(-c3nonc3N)c2-c2cccs2)cc1	-10	-18%	1	0%	0
CCN(C(=O)Cn1c(=O)n(CC2CCC(C(=O)NC)CC2)c(=O)c2sccc21)c1ccccc1 (centres undefined)	.	.	.	.	2
Cc1ccc(S(=O)(=O)NC(C(=O)Oc2ccc3c(C(F)(F)F)cc(=O)oc3c2)c2ccccc2)cc1 (centres undefined)	3	?	2	-5%	19
Cn1c(CCNC(=O)c2cccs2)nnc1SCC(=O)Nc1nc(-c2ccccc2)cs1	8	14%	6	7.4µM*	45
NC(=O)c1ccccc1NC(=O)Nc1cccc2ccccc12	15	-7%	36*	?	-22
COC(=O)c1cc(-c2ccc(OC)cc2)n[nH]1	103*	-16%	27*	18%	-1
CCN(CC)c1ccc(CNc2ccc3c(c2)ncn3CC)cc1	17	-19%	12	9%	-3
COc1ccc(/C=C2\N=C(C)OC2=O)cc1OC(C)=O	-1	46%	-4	6%	23
Cc1ccccc1NC(=O)Cc1nc(-c2ccc3ccccc3c2)cs1	7	-19%	6	1%	-39
N#CC(C#N)=C1C=CC=CN1/C(=C\c1ccco1)C(=O)c1ccc(Cl)cc1	-13	?	-8	?	-97*
CCOC(=O)/C(C#N)=C\c1ccc(OCC(=O)Nc2ccc(C)cc2C)c(OC)c1	-7	2.6µM*	3	39%	9
O=C(Nc1c2c(nn1-c1ccc(F)cc1)CS(=O)(=O)C2)C1CCCC1	-11	10µM*	-2	4%	-27
Clc1c(CSc2nc3ccccc3o2)nc2ccccn12	54	.	33*	100%	125
CC(=O)c1ccc(NS(=O)(=O)c2ccc(N/C=C/C(=O)c3ccc(F)cc3)cc2)cc1	81*	?	53*	?	-3
Cc1nc2c(-c3ccccc3)c(C)nn2c(C)c1CCC(=O)NCc1cccc(Cl)c1	.	.	.	.	4
CC(=O)[C@H]1[C@@H]2C(=O)N(c3cccc(Cl)c3)C(=O)[C@@H]2[C@H]2c3ccccc3C=CN21	13	3%	11	?	8
C=CCc1ccc(OCCOc2cccc3ccc(C)nc23)c(OC)c1	59*	?	30*	?	118
Cc1c(Cl)cccc1NC(=S)NC1CCCC1	8	?	-3	?	-33
CSCCC(C(=O)N(C)CC(=O)Nc1cccc(F)c1)N1C(=O)c2ccccc2C1=O (centres undefined)	.	?	.	-22%	23
CC(C)=N/N=C1\NC(=O)C(C)S1 (centres undefined)	27	1.2µM*	29*	4.7µM*	-30
N#CCCn1nc(-c2ccc([N+](=O)[O-])cc2)cc1Nc1ccccc1NC(=O)C(F)(F)F	3	10µM*	7	10µM*	0
O=C(CCCc1ccccc1)NCCc1ccc(F)cc1	92*	8%	29*	-12%	46
COc1cc(CCC(=O)OCC(=O)Nc2ccccc2C#N)cc(OC)c1OC	18	8%	-1	17%	-30
CC(C)CCNC(=O)CSc1nc2ccccc2nc1Cc1ccccc1	.	.	.	.	-2
COc1ccc(-c2cc(=O)c3c(O)cc(O[C@H]4OC(COC5OC(C)C(O)C(O)[C@H]5O)C(O)C(O)C4O)cc3o2)cc1O (some centres undefined)	.	?	.	-16%	.
COc1ccc(OC)c(-n2nnnc2SCC(=O)NCCc2ccccc2)c1	-11	9.3µM*	0	51%	-23
Cc1cccc(NC(=S)N/N=C/c2cccc([N+](=O)[O-])c2)c1	4	-17%	11	?	.
COc1ccccc1Cc1c(-c2cccc(Cl)c2)nc2c(C)cc(Br)cn12	.	.	.	.	40
COc1ccc(-c2cc(C(F)(F)F)nc(SCC(=O)Nc3sc4c(c3C#N)CCC4)n2)cc1	10	1.7µM*	-2	4.1µM*	-25
CC1CN(C(=O)CCC(=O)Nc2cc(F)ccc2F)c2ccccc2S1 (centres undefined)	.	.	.	.	-78*

Compound activity as filed in PubChem BioAssay.
